# In ChEMBL document CHEMBL1961873, “Compounds: GSK PKIS; Assays: Nanosyn kinase panel” (2012):
# Tests used:
# [1] = target: Sphingosine kinase 1 (Homo sapiens) (UniProt Q9NYA1); conditions: at 1 µM;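 also: mean SPHK1 inhibition value reported from the GSK PKIS kinase panel screen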
# [2] = target: T1, Sphingosine kinase 2 (Homo sapiens) (UniProt Q9NRA0); conditions: at 0.1 µM
# T1 sequence (whole entry): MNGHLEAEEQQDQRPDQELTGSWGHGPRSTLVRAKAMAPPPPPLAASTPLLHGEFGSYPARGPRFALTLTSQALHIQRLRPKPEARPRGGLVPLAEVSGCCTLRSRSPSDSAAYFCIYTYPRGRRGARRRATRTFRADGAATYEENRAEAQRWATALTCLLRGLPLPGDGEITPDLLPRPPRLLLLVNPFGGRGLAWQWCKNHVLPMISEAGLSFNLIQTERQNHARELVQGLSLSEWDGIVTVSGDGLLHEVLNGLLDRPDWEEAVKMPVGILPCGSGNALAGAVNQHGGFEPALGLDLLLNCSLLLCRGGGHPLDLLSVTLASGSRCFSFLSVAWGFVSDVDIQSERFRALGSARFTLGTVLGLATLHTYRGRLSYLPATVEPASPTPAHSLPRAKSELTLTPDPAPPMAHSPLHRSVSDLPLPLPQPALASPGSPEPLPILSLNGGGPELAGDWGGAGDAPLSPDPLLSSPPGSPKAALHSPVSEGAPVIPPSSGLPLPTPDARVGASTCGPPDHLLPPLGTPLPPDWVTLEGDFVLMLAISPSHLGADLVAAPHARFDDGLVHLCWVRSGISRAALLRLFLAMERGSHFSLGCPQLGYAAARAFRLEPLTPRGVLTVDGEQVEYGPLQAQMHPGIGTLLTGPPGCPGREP
# [3] = target: T1, Sphingosine kinase 2 (Homo sapiens); conditions: at 1 µM
# [4] = target: Casein kinase II subunit alpha (Homo sapiens) (UniProt P68400); conditions: at 0.1 µM
# [5] = target: Casein kinase II subunit alpha (Homo sapiens) (UniProt P68400); conditions: at 1 µM
# [6] = target: T2, Inhibitor of nuclear factor kappa-B kinase subunit alpha (Homo sapiens) (UniProt O15111); conditions: at 0.1 µM
# T2 sequence (whole entry): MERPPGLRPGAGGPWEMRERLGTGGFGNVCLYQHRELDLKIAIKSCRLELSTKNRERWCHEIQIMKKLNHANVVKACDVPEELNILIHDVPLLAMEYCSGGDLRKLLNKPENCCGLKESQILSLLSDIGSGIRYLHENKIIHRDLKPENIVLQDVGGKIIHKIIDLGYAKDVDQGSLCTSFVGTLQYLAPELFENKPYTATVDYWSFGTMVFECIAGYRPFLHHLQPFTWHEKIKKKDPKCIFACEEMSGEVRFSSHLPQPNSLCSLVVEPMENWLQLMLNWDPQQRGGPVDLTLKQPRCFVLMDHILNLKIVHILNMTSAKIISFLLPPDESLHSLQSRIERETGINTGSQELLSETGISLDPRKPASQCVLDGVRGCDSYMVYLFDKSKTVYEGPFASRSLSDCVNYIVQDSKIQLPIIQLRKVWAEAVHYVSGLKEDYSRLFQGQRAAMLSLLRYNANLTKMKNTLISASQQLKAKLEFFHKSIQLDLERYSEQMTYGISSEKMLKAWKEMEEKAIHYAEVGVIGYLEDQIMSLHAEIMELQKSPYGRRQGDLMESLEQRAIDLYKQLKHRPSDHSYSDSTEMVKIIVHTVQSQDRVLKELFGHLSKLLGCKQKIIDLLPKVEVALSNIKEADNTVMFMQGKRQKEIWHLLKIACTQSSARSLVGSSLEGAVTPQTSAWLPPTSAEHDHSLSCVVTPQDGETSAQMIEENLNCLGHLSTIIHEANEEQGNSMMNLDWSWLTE
# [7] = target: T2, Inhibitor of nuclear factor kappa-B kinase subunit alpha (Homo sapiens); conditions: at 1 µM
# [8] = target: T3, Inhibitor of nuclear factor kappa-B kinase subunit beta (Homo sapiens) (UniProt O14920); conditions: at 0.1 µM
# T3 sequence (whole entry): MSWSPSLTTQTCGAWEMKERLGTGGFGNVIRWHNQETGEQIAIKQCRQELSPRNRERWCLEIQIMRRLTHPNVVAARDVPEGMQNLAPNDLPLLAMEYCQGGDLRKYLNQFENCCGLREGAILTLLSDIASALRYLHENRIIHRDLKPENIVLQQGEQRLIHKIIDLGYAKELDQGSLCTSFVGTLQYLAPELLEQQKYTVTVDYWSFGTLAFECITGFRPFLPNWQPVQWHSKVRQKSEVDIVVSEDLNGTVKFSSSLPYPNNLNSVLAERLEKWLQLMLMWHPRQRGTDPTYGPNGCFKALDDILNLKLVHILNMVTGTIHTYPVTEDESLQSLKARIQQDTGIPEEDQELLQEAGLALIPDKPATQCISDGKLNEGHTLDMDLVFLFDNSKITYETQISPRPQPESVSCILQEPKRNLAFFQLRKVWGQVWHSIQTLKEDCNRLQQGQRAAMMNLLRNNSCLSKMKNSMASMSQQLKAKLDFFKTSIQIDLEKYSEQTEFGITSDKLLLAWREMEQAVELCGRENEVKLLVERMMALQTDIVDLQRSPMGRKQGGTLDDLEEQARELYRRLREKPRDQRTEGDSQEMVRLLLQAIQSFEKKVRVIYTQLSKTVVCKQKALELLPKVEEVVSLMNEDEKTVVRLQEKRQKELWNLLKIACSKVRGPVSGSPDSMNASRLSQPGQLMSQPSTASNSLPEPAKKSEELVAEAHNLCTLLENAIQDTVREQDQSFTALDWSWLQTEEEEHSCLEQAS
# [9] = target: T3, Inhibitor of nuclear factor kappa-B kinase subunit beta (Homo sapiens); conditions: at 1 µM
# [10] = target: T4, Inhibitor of nuclear factor kappa-B kinase subunit epsilon (Homo sapiens) (UniProt Q14164); conditions: at 0.1 µM
# T4 sequence (whole entry): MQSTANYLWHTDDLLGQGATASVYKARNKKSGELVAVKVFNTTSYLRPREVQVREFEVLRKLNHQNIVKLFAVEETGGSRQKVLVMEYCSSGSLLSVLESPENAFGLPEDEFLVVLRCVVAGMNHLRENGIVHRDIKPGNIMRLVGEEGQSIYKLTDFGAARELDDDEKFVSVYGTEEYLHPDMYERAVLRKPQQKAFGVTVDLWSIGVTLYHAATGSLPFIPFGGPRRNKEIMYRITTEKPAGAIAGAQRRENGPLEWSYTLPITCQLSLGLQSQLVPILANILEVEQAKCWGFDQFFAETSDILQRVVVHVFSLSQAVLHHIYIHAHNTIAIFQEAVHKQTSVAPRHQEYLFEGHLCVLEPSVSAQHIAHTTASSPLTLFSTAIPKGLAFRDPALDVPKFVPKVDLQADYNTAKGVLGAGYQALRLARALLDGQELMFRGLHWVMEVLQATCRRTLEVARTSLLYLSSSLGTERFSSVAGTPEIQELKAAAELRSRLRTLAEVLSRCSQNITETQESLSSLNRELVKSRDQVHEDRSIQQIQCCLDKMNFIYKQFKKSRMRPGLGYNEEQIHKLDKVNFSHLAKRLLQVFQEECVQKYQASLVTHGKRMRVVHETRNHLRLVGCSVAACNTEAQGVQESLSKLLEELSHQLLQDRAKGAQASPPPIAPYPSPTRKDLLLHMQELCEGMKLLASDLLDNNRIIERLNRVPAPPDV
# [11] = target: T4, Inhibitor of nuclear factor kappa-B kinase subunit epsilon (Homo sapiens); conditions: at 1 µM
# [12] = target: T5, Serine/threonine-protein kinase Nek1 (Homo sapiens) (UniProt Q96PY6); conditions: at 0.1 µM
# T5 sequence (whole entry): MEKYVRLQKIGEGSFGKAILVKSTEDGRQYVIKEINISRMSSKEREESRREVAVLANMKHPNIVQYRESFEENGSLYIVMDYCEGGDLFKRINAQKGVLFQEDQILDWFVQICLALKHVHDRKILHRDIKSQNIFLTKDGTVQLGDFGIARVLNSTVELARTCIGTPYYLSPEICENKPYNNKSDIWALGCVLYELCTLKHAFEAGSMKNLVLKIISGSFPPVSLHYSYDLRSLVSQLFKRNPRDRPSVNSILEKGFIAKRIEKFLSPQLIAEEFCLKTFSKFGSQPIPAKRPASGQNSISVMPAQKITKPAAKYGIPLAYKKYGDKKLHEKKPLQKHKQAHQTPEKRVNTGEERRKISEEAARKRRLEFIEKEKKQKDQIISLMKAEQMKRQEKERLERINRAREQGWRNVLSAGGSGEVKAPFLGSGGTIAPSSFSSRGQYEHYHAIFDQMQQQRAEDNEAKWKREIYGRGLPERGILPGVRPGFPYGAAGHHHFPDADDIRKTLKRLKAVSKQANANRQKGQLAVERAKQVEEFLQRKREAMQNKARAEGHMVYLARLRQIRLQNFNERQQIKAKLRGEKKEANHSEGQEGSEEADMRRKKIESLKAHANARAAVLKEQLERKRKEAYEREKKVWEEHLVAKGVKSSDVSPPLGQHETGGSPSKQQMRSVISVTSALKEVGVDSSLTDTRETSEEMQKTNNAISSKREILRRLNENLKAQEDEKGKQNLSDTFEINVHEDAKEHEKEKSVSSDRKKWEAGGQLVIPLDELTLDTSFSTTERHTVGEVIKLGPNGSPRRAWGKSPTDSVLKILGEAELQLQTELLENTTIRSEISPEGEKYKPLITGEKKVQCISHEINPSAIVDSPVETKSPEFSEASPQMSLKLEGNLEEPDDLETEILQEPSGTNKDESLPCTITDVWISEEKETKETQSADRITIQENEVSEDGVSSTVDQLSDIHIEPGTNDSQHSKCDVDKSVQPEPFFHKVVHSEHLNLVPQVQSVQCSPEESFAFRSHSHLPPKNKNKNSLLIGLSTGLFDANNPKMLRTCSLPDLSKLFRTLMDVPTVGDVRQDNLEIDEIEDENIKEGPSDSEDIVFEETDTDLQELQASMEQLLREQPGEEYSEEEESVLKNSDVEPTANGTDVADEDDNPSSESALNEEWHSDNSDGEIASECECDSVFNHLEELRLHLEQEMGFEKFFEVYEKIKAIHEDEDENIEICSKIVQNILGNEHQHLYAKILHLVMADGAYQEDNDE
# [13] = target: T5, Serine/threonine-protein kinase Nek1 (Homo sapiens); conditions: at 1 µM
# [14] = target: T6, Serine/threonine-protein kinase Nek2 (Homo sapiens) (UniProt P51955); conditions: at 0.1 µM
# T6 sequence (whole entry): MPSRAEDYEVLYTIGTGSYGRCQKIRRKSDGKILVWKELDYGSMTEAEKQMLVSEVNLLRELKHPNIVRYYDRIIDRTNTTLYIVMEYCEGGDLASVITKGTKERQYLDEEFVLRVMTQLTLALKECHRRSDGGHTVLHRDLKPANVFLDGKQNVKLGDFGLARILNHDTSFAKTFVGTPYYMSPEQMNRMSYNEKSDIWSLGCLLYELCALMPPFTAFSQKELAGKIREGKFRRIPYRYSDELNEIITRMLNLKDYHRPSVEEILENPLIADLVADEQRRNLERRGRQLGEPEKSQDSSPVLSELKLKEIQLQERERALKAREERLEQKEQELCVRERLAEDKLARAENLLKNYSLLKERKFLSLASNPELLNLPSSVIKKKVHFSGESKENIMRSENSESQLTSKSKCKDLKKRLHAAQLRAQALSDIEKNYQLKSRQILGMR
# [15] = target: T6, Serine/threonine-protein kinase Nek2 (Homo sapiens); conditions: at 1 µM
# [16] = target: Serine/threonine-protein kinase Nek6 (Homo sapiens) (UniProt Q9HC98); conditions: at 0.1 µM
# [17] = target: Serine/threonine-protein kinase Nek6 (Homo sapiens) (UniProt Q9HC98); conditions: at 1 µM
# [18] = target: Serine/threonine-protein kinase Nek7 (Homo sapiens) (UniProt Q8TDX7); conditions: at 0.1 µM
# [19] = target: Serine/threonine-protein kinase Nek7 (Homo sapiens) (UniProt Q8TDX7); conditions: at 1 µM
# [20] = target: T7, Serine/threonine-protein kinase Nek9 (Homo sapiens) (UniProt Q8TD19); conditions: at 0.1 µM;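 also: reported value is the mean percent inhibition of NEK9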
# T7 sequence (whole entry): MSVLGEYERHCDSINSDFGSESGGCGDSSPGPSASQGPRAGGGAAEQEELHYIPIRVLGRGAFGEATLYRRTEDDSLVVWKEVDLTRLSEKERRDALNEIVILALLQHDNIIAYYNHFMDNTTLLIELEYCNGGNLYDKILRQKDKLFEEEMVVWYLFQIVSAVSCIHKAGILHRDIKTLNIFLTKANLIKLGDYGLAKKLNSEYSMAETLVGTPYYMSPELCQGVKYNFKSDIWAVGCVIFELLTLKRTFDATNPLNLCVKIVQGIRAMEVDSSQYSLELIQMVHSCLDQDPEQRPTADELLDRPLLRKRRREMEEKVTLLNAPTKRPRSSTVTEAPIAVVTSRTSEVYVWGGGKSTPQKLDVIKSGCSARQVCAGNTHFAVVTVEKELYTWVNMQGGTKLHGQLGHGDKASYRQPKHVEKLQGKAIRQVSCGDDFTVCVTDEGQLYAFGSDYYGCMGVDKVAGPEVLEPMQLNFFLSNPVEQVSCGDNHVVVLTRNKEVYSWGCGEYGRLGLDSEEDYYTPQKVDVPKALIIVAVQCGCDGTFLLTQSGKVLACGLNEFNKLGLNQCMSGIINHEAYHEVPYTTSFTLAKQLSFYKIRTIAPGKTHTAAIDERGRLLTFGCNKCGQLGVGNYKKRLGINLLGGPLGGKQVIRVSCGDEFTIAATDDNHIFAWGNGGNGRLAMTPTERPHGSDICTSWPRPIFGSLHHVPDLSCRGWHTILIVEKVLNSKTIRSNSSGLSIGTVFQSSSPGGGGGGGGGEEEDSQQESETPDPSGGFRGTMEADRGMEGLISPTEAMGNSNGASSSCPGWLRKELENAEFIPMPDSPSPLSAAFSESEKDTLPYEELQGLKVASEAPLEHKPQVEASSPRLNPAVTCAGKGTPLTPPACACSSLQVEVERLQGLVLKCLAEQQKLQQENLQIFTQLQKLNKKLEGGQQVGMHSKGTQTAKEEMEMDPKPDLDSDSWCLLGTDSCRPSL
# Serine/threonine-protein kinase Nek7 (Homo sapiens), sequence (Q8TDX7 whole entry, looked up): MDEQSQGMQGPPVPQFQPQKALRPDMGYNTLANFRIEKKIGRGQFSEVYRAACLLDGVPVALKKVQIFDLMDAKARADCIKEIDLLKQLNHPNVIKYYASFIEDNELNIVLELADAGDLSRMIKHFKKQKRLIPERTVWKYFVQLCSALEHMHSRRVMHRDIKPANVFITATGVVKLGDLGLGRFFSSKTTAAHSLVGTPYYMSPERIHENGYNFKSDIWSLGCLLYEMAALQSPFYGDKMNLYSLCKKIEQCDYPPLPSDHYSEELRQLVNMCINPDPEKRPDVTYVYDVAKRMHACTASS
# Casein kinase II subunit alpha (Homo sapiens), sequence (P68400 whole entry, looked up): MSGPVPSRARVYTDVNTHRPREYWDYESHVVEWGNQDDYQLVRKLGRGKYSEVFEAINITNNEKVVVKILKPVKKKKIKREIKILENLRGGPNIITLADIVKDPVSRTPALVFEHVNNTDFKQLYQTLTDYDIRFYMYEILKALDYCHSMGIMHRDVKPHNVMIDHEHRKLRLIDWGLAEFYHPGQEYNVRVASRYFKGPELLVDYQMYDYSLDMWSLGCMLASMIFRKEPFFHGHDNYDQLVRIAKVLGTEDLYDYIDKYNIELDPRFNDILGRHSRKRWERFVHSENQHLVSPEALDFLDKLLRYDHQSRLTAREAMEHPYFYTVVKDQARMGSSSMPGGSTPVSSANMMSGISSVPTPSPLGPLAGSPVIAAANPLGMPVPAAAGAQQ
# Serine/threonine-protein kinase Nek6 (Homo sapiens), sequence (Q9HC98 whole entry): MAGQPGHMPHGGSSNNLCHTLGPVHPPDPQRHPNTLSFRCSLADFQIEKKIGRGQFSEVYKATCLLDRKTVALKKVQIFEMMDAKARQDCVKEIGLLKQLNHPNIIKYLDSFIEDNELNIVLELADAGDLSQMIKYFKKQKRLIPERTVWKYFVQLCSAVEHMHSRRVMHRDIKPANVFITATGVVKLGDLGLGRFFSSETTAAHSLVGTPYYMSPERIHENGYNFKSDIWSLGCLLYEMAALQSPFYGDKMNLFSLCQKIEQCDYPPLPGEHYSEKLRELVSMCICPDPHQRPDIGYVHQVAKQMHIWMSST
# Sphingosine kinase 1 (Homo sapiens), sequence (Q9NYA1 whole entry): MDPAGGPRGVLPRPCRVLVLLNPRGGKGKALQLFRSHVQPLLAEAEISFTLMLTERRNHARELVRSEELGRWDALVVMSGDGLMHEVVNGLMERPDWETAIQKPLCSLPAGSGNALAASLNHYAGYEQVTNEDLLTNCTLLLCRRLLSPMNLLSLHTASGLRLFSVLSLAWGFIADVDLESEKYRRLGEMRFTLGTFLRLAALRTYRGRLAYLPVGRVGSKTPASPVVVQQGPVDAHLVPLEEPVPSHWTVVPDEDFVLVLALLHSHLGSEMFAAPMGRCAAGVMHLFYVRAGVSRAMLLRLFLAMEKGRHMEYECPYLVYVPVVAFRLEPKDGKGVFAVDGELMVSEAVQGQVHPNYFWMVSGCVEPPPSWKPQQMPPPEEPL
compound,measurement,setting,value
[O-][S+]1CCN(Cc2ccc(-c3ccc4ncnc(Nc5ccc(OCc6ccccc6)c(Cl)c5)c4c3)o2)CC1,inhibition,[1],0.98%
same,inhibition,[2],0.01%
same,inhibition,[3],2.21%
same,inhibition,[4],3.5%
same,inhibition,[5],2.9%
same,inhibition,[6],2.69%
same,inhibition,[7],-1.63%
same,inhibition,[8],2.83%
same,inhibition,[9],1.96%
same,inhibition,[10],1.93%
same,inhibition,[11],1.71%
same,inhibition,[12],0.94%
same,inhibition,[13],0.52%
same,inhibition,[14],3.08%
same,inhibition,[15],0.41%
same,inhibition,[16],3.35%
same,inhibition,[17],1.93%
same,inhibition,[18],1.32%
same,inhibition,[19],5.75%
same,inhibition,[20],0.79%
